Bioassay records (PubChem)
Most compounds without a hit are left out; they make up all but 13% or so of the library.
USP28 block – inhibitors of human USP28 deubiquitinase; Ubiquitin carboxyl-terminal hydrolase 28 (Homo sapiens), Q96RU2; purified USP28, Ub-rhodamine cleavage fluorescence, 30 min; inhibition, % at 25 µM; actives 3% (n = 47,000); AID 1645857, 2021
USP17 block – inhibitors of human USP17 deubiquitinase | Ubiquitin carboxyl-terminal hydrolase 17-like protein 5 (Homo sapiens), A8MUK1 | purified USP17, Ub-rhodamine cleavage fluorescence, 3 h | inhibition, % at 50 µM | actives 6.5% (n = 47,000)
USP7 inh – inhibitors of human USP7 deubiquitinase; inhibition, % at 20 µM; purified USP7, Ub-rhodamine cleavage fluorescence; Ubiquitin carboxyl-terminal hydrolase 7 (Homo sapiens), Q93009; actives 0.3% (n = 47,000)
USP30 inh – inhibitors of human USP30 deubiquitinase; actives 5.3% (n = 47,000); AID 1645860, 2021; Ubiquitin carboxyl-terminal hydrolase 30 (Homo sapiens), Q70CQ3; purified USP30, Ub-rhodamine cleavage fluorescence; inhibition, % at 25 µM
Target sequence (Q70CQ3 whole entry, looked up): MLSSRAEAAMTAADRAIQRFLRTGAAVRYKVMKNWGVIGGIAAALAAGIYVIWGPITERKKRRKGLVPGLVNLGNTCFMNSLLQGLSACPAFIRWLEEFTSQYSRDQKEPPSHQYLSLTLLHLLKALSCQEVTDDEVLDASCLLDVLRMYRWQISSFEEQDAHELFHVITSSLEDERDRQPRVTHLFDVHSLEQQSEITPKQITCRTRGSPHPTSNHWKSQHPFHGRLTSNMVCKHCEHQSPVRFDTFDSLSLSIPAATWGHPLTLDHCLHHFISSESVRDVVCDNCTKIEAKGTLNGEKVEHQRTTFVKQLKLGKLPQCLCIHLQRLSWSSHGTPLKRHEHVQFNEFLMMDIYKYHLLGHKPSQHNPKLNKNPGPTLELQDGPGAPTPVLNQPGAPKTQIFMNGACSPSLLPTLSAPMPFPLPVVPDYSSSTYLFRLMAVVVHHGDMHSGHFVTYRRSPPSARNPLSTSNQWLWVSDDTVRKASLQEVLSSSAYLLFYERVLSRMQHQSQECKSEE
USP10 block – inhibitors of human USP10 deubiquitinase. Ubiquitin carboxyl-terminal hydrolase 10 (Homo sapiens), Q14694. AID 1645856, 2021. purified USP10, Ub-rhodamine fluorescence, 60 min. inhibition, % at 20 µM. actives 1.1% (n = 47,000)
USP8 inh – inhibitors of human USP8 deubiquitinase. Ubiquitin carboxyl-terminal hydrolase 8 (Homo sapiens), P40818. purified USP8, Ub-rhodamine cleavage fluorescence, 30 min. inhibition, % at 20 µM. actives 4.2% (n = 47,000)
Hits are given with their value; . = inactive; / = no result given. No stated cut-off is given here; in the data, active means inhibition above about 30%; inactive means the rest.

SMILES	USP28 block	USP17 block	USP7 inh	USP30 inh	USP10 block	USP8 inh
O=c1ccc(-c2nc(-c3ccncc3)no2)cn1Cc1noc(-c2ccccc2)n1	.	.	.	.	.	53.1
CCC(Sc1cccc(NC(=O)C2CCCCC2)c1)C(=O)Nc1cc([N+](=O)[O-])ccc1C (centres undefined)	.	.	.	.	.	63
Cc1cc(C)c(NC(=O)COc2nncc3ccccc23)c(C)c1	.	.	.	.	.	.
Cc1ccc(CNC(=O)c2nc(-c3ccc4c(c3)OCC(=O)N4C)no2)cc1	.	.	.	41	.	.
CC(=O)C1=C(C)Nc2nc3ccccc3n2C1c1ccc(O)cc1 (centres undefined)	.	34.5	.	.	.	.
Cc1cc(O)c2c3c(c(O)c4c(c13)O[C@@H](C)C4(C)C)C(=O)C2=O	31	83	.	.	.	.
COc1ccc(S(=O)(=O)N2CCN(Cc3nnnn3-c3ccc(C)cc3)CC2)cc1C	.	.	.	.	.	.
COc1cccc(-c2cc(CC(=O)Nc3ccc(C(N)=O)cc3)no2)c1	.	.	.	.	.	40.2
O=c1[nH]c(SCc2nc3ccccc3c(=O)n2-c2ccc(Cl)c(Cl)c2)nc2ccccc12	.	.	.	.	.	.
CC1Oc2ccccc2C=C1/C=C(\NC(=O)c1ccc(Cl)cc1)C(=O)NCc1ccco1 (centres undefined)	.	.	.	.	.	.
Cc1cccc(C)c1OCC(=O)N(C)Cc1cc(=O)[nH]c2ccccc12	.	.	.	.	.	.
Cc1ccc(-c2sc(-c3ccccc3)nc2CC(=O)O)cc1	.	.	.	.	.	.
Cc1c(C(=O)N2CCCN(S(=O)(=O)c3ccc(F)cc3)CC2)oc2ccc(F)cc12	.	.	.	.	.	.
Cc1ccccc1-c1noc(-c2cccnc2NCC2CCCO2)n1 (centres undefined)	.	.	.	.	.	.
O=S(=O)(c1ccc(Cl)cc1)N1CCN(c2ccnc3cc(Cl)ccc23)CC1	.	.	.	30.5	.	.
COc1ccccc1CNc1nc(N2CCN(C)CC2)nc2c1cnn2C	.	.	.	.	.	.
COc1cc(CN2C[C@@H](c3ccc(F)cc3)[C@H](c3cc(C(F)F)n[nH]3)C2)cc(OC)c1	.	.	.	.	.	.
CN(C)c1ccc(CN2CCc3nc(-c4ccncc4)[nH]c(=O)c3C2)cc1	.	.	.	.	.	.
Cc1ccc(Cn2nc(C)c3cc(C(=O)NC4=NCCS4)sc32)cc1	.	.	.	.	.	.
O=C(Nc1nccn(-c2ccc3c(c2)CCC3)c1=O)c1ccccc1	.	.	.	.	.	.
Cc1[nH]ncc1C(=O)N1CCCC(c2cccc(-n3ccnc3C)n2)C1 (centres undefined)	.	40.1	.	.	.	.
CN(C(=O)Cn1c(=O)n(-c2ccc(Cl)cc2)c(=O)c2c3c(sc21)CCCC3)C1CCCCC1	.	40.6	.	31.7	.	.
N#Cc1cc2c(nc1SCC(=O)Nc1ccc(F)cc1)CCCC2=O	.	.	.	.	.	.
CN(C)C(=O)N1Cc2ccccc2C2(CCNCC2)C1	.	.	.	31	.	.
O=C(Cc1cccc2ccccc12)Nc1nc2ccc(Br)cc2s1	.	.	.	.	.	.
CCCC(O)CCCCCCCc1cc(O)cc(O)c1C(=O)OC(CCC)CCCCCCCc1cc(O)cc(O)c1 (centres undefined)	.	91	.	.	76	.
CC(C)(C)c1cc(C(=O)NC2CCCC2)nc2ccnn12	.	31	.	31	.	.
CCOC(=O)c1cc2c(ccn2C)n1Cc1ccc2ccccc2n1	.	.	.	.	.	57
CC(=O)Nc1ccc2nc(NC(=O)c3cc(C)n(C)n3)sc2c1	.	.	.	.	.	.
COc1cccc2cccc(O)c12	.	85	.	.	.	.
